The results in this text go back to PubChem BioAssay AID588352 (The Scripps Research Institute Molecular Screening Center, 2011).

Out of some 360,000 compounds screened, about 620 (0.17%) were called active. Shown is part of a subset that was picked to be rich in actives. Values without a mark were called inactive.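 The calls were made as follows: active = inhibition above a per-campaign cutoff, the mean of all compounds plus 3 SD (cut at about 60% in these data); inactive = the rest.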

The experiment deals with Nuclear receptor coactivator 3 (Homo sapiens) (UniProt Q9Y6Q9). Nature of the experiment: NCOA3 GAL4-fusion reporter inhibition – cell-based, luminescence, primary screen (AID 588352).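 Also: 0% = DMSO-treated cells and 100% = gossypol-treated cells at 36 µM; higher means less SRC3-driven luciferase light from the GAL4 reporter.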 The note with it: HEK293 GAL4-SRC3 luciferase reporter, at 3.6 µM, hits give high values. (In a reporter assay the amount or activity of a reporter protein is the signal.)
Chain of Nuclear receptor coactivator 3 (Homo sapiens) (Q9Y6Q9 whole entry, looked up, the tested form may be a part): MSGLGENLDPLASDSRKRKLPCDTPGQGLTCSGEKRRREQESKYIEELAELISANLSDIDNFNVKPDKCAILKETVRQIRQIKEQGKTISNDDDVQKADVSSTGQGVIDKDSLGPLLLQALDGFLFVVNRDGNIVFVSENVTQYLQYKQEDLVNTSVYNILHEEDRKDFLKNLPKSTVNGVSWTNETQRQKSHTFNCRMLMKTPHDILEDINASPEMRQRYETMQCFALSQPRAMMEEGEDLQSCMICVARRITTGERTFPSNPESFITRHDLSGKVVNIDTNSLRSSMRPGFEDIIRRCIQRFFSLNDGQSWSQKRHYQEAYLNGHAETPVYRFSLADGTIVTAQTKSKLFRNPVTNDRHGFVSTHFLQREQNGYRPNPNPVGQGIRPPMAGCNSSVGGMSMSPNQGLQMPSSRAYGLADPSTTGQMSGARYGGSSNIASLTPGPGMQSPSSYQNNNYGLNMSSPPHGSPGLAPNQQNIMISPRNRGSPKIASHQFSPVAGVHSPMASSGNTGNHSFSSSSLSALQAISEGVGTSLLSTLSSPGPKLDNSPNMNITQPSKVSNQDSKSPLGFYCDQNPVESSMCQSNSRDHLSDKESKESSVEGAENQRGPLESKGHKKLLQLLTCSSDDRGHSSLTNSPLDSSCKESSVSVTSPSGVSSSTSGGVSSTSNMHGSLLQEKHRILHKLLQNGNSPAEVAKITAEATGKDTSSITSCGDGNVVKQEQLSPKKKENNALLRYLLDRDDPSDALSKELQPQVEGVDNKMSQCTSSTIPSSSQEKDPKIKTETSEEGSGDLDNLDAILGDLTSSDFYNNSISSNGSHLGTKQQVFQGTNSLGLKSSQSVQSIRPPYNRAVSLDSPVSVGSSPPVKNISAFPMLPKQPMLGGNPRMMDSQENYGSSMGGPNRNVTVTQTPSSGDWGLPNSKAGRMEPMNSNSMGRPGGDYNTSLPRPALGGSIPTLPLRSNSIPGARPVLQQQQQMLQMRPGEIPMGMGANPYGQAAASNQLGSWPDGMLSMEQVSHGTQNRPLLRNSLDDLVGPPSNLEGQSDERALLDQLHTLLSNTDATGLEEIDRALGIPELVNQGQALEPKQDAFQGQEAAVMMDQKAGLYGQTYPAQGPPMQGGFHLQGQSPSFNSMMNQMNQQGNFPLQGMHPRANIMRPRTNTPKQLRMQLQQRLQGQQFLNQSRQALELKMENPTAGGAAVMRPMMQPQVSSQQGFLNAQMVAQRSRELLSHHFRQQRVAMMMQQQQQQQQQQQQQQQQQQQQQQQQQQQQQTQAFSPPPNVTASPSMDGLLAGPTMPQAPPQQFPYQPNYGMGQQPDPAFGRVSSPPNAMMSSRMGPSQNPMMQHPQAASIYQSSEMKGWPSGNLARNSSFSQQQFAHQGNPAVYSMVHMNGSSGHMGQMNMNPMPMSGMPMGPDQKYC
For the molecule `O=S(=O)(c1cccc(-c2cn3ccccc3n2)c1)N1CCCC1`, the inhibition (in general, the relative decrease from the control value, in per cent) is 11.7%. As for `CC1(C(=O)O)CCC(C(=O)Nc2ccc(Cl)c(Cl)c2)C1(C)C` (stereo not drawn), the inhibition was 7.83%. For `Cc1ccc(/C=N/NC(=O)C(NC(=O)c2ccccc2)c2n[nH]c(=O)c3ccccc23)cc1` (stereo not drawn), the inhibition was -30.1%.

Consider `COc1ccc(F)cc1C(=O)C1CCCN(C(=O)CCc2ccccn2)C1` (stereo not drawn), for which the inhibition is 14.9%. With `O=C(CCNS(=O)(=O)c1ccccc1)NCCSc1ccc(Br)cc1` the figure was -5.67%; with `Cc1nc2c(ncn2-c2ccccc2)c(=O)n1NC(=O)CN1CCCC1`, 6.67%. The figure for `COc1cc(NC(=O)C2=C(C)OCCS2)c(Cl)cc1C(=O)NCCCN1CCCC(C)C1` (stereo not drawn) is -22.7%; for `COCCn1cnc2c1c(=O)n(CC(=O)NN)c(=O)n2Cc1ccccc1` it is 1.62%.

With `CC1CCCC(C)N1C(=O)COC(=O)COc1ccccc1C#N` (stereo not drawn), the inhibition was 13.1%.

Consider `Cc1ccccc1/C=C\c1nc(O)c([N+](=O)[O-])c(=O)[nH]1`, for which the inhibition was 2.28%. `C[C@@H]1CN([C@H](C)CO)C(=O)c2cc(-c3ccc(F)cc3)cnc2O[C@H]1CN(C)C(=O)c1ccc(F)cc1`: the inhibition is -2.15%.

Take `Cc1cccc(N2C(=O)SC(SC(=Nc3ccccc3)Nc3ccccc3)C2=O)c1` (stereo not drawn): the inhibition is -7.91%. The figure for `COc1ccc(OC)c(Cc2cnc3nc(N)nc(N)c3c2C)c1` is 63.7% (active); for `COc1ccc(OC)c(Nc2nc3ccccc3n3cnnc23)c1` it is 9.44%; for `N#C/C(=C(\O)CCl)c1nnc2n1CCCCC2` it is 9.47%. For `CCCCCCCCn1c2c(c(=N)c3c1CCC3)CCCC2`, the inhibition is 80% (active). `CCNC(=O)C1(C)CCCN1C(=O)c1ccc(N(C)C)cc1` (stereo not drawn): the inhibition is -7.5%. The figure for `COC(=O)/C=C(\Oc1ccccc1)C1(O)CCCCC1` is 9.01%; for `CC(=O)c1ccc(OC(=O)N2CCOCC2)cc1` it is -9.63%; for `Cc1cc(C)nc(SCc2nnc(SCC(=O)OC3CCCCC3)o2)n1` it is -10.7%.

With `COCCn1cnc2c1c(=O)n(Cc1ccc(Br)cc1)c(=O)n2Cc1ccccc1`, the inhibition is -1.52%. For the molecule `Cc1occc1-c1nnc(SCC(=O)NC2CCCCC2)o1`, the inhibition is 15.9%. For `COC(=O)Cc1[nH]n(-c2nc3ccccc3s2)c(=O)c1C(C)=Nc1ccc(OC)cc1`, the inhibition was 86.7% (active). In the case of `CCc1nc2ccc(C(=O)NCc3ccc(OC)cc3)cn2c1N(CC)Cc1cccc(Br)c1`, the inhibition was 0.61%.

In the case of `CC(C)C(c1nnnn1C1CCCCC1)N1CCN(C(=O)c2ccco2)CC1` (stereo not drawn), the inhibition was -1.28%.

Regarding `COCc1cc(=O)n2[nH]c(C)c(-c3ccccc3)c2n1`, the inhibition is 3.15%.

With `CC(C)(C)c1nc2ccccc2c(=O)n1N1C(=O)c2ccccc2C1=O`, the inhibition is 2.66%. On to `CC(=O)NN=C(C)c1ccc(NC(=O)C2CC2)cc1`, for which the inhibition is 0.05%.

On to `CN(CC(=O)Nc1ccc(C(N)=O)cc1)S(=O)(=O)c1ccc2c(c1)OCCO2`, for which the inhibition is -5.47%. As to `Cc1ccc(CC(=O)Nc2ccc(OC(F)F)c(Cl)c2)cc1C`, the inhibition was 1.82%. As for `C=CCN(c1ccc(Cl)cc1)S(=O)(=O)c1cccc(C(=O)OCC(=O)N(C)C)c1`, the inhibition was 16.1%. `COC(=O)CN1C(=O)[C@H]2[C@@H](C3CC3)N3C(=O)CN(Cc4ccc(-c5ccccc5)cc4)C(=O)[C@@]3(Cc3ccccc3)[C@H]2C1=O`: the inhibition is 9.14%. As for `CC(OC(=O)c1ccc(NS(=O)(=O)c2ccc3[nH]c(=O)[nH]c3c2)cc1)C(=O)Nc1cccc(Cl)c1Cl` (stereo not drawn), the inhibition was 4.52%. Take `COc1ccc(CCNC(=O)CCc2cn(C)c3ccccc23)c(OC)c1`: the inhibition was -10.8%. Turning to `O=C(O)C1CCN(C(=O)OCc2ccccc2)CC1`, the inhibition was -70.7%. The figure for `CC(C)(C)OC(=O)NCCCCCNC(=O)c1nc[nH]c1C(=O)NCc1ccccc1` is -1.92%; for `O=C(C1=C(O)C(=O)N(CCOCCO)C1c1ccccn1)c1cccs1` (stereo not drawn) it is 3.48%; for `CCn1c(/C=N/NC(=O)c2ccc(OC)cc2)nc2ccccc21` it is 15.7%. As for `COc1ccc(S(=O)(=O)NCC(=O)NC2CC2)cc1OC`, the inhibition is -59%. For the molecule `COc1ccc(C(CNC(=O)c2cccc(S(=O)(=O)Nc3ccc(Br)cc3)c2)N(C)C)cc1` (stereo not drawn), the inhibition was 1.78%. As for `CC1(C)CC(N2CCN(C(c3ccccc3)c3ccccc3)CC2)=CC(=[N+]2CCCCC2)C1`, the inhibition is 80% (active). For the molecule `CC(C)[C@H](NC(=O)N1CC(=O)Nc2ccccc21)C(=O)N[C@@H](Cc1c[nH]c2ccccc12)C(=O)O`, the inhibition was 11.1%.

As for `Cc1nc2nc(COc3ccccc3)[nH]n2c(=O)c1Cc1ccccc1`, the inhibition was -32.6%.

In the case of `CC(C)(C)c1ccc(Oc2ccc(N)cc2)cc1`, the inhibition was 82.3% (active). Regarding `COc1ccc(CNC(=O)COC(=O)C2=Cc3ccccc3OC2)cc1`, the inhibition is -19.6%. With `COC(=O)/C(=C1\Oc2ccc(C(C)(C)C)cc2S1)C(F)(F)F` the figure was 5.95%. For the molecule `CCCNC(=O)C1(C)CCCN(C(=O)c2cccc(OC(C)=O)c2C)C1` (stereo not drawn), the inhibition is -10.9%. For the molecule `COc1ccc(C(=O)Nc2ccc(C3(C#N)CCCC3)cc2)cc1OC`, the inhibition is -41%. As for `CCc1c(O)nc(SCC(=O)Nc2ccccc2)n(C(C)CC)c1=O` (stereo not drawn), the inhibition was -6.38%. For the molecule `Cc1[nH]c(=O)c(C(=O)/C=C/c2ccccc2)c2c1CCCC2`, the inhibition was 64.9% (active). Take `COc1cccc(Nc2nnc(SCC(=O)N3CC(C)OC(C)C3)s2)c1` (stereo not drawn): the inhibition was -8.99%. As to `Cc1cc(=O)oc2cc(OCC3CC(c4ccccc4Cl)=NO3)ccc12` (stereo not drawn), the inhibition was -29.1%. For the molecule `Nc1cccc2c1C(=O)N(Cc1nnc(-c3ccccc3Br)o1)C2=O`, the inhibition is 7.44%. The figure for `CN(Cc1cccs1)C(=O)CN1C(=O)c2ccccc2S1(=O)=O` is -22.1%; for `O=C1NC(=Nc2ccc(Cl)cc2)SC1Cc1cccc(Cl)c1Cl` (stereo not drawn) it is 11.5%. Take `Cc1cccc(N2CCN(C(=O)COCc3cc(-c4ccc5c(c4)OCO5)on3)CC2)c1C`: the inhibition is -10.1%. As for `Clc1cccc(Cl)c1Cn1nnc(-c2cccs2)n1`, the inhibition was -55.9%. In the case of `COc1ccc(-n2c(C)csc2=S)cc1`, the inhibition was -12.6%.
